Measurements published in PubChem BioAssay.
Records with an inconclusive call do not appear. The source made the active and inactive calls. Cut-off not given; nearly all actives show AC50 up to about 30 µM.

Experiment: viability loss in pontine glioma line – cell-based, SU-DIPG-IV, MIPE4.0, CellTiter-Glo, qHTS, dose response (AID 1347063);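 further: compound exposure lasted 48 hours before the viability readout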
Settings: CellTiter-Glo ATP luminescence
With `CN[C@@H]1[C@@H](O)[C@@H](O[C@@H]2[C@@H](O)[C@H](O[C@H]3O[C@H](CN)[C@@H](O)[C@H](O)[C@H]3O)[C@@H](N)C[C@H]2NC(=O)[C@@H](O)CN)OC[C@]1(C)O` the outcome was “inactive”.
With `COc1cc(OC)cc(-c2ccc3ncc4ccc(=O)n(-c5ccc(N6CCNCC6)c(C(F)(F)F)c5)c4c3c2)c1` the AC50 was 2.64 µM (active).
In the case of `CC(C)N(CC[C@H](c1ccccc1)c1cc(CO)ccc1O)C(C)C`, the outcome is reported as “inactive”.
In the case of `CNC1[C@@H](O)C(O[C@@H]2C(O)C(O[C@H]3O[C@H]([C@@H](C)NC)CC[C@H]3N)[C@@H](N)C[C@H]2N)OC[C@]1(C)O` (some centres not stated), the outcome is reported as “inactive”.
For `O=c1[nH]nc(OCCCc2ccc(Cl)cc2)c(NCc2cccnc2)c1Br`, the AC50 was 18.7 µM (active).
For `Cc1cn([C@@H]2O[C@H](CO)[C@@H](O)[C@@H]2F)c(=O)[nH]c1=O`, the outcome was “inactive”.
With `Nc1nc(N)c(N=O)c(OCC2CCCCC2)n1` the AC50 was 4.69 µM (active).
For `CC/C=C\C[C@H]1C(=O)CC[C@@H]1CC(=O)OC`, the outcome was “inactive”.
In the case of `N#Cc1c(C2CCNCC2)cc(-c2c(O)cccc2OCC2CC2)nc1N`, the AC50 is reported as 13.2 µM (active).
For `CC(C)(C)[C@H](NC(=O)c1ccc(N)c(Cl)c1)C(=O)N1CCC[C@H]1C(=O)N[C@H](C#N)CC(=O)O`, the outcome was “inactive”.
For `C=CC(=O)Nc1cccc(Nc2nc(NC3CCC(N(C)C)CC3)nc3c2ncn3C(C)C)c1` (configuration not stated), the AC50 was 0.0235 µM (active).
With `CC(O)[C@@H]1NC(=O)[C@H](CCCCN)NC(=O)[C@@H](Cc2c[nH]c3ccccc23)NC(=O)[C@H](Cc2ccccc2)NC(=O)[C@@H](NC(=O)[C@H](N)Cc2ccccc2)CSSC[C@@H](C(=O)N[C@H](CO)[C@@H](C)O)NC1=O` (some centres not stated) the outcome was “inactive”.
